The values below come from PubChem BioAssay (NCATS).

One assay concerns 7G8. Description: qHTS profiling for inhibitors of Plasmodium falciparum proliferation (AID 504749).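 Note: 0% = DMSO vehicle and full inhibition = artemisinin control; nearly all actives have a fitted effect of over 60% in size.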 As to conditions: P. falciparum in erythrocytes, SYBR Green DNA, 72 h; series mostly up to 12.8 µM. The method in brief:
(§1)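 P. falciparum-infected erythrocytes (0.3% parasitemia, 2.5% hematocrit) incubated with compound 72 h at 37 C, 5% CO2. Parasite DNA detected by SYBR Green after lysis, overnight at room temperature; normalised to 0.29 uM artemisinin and DMSO.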
(In general: Quantitative high-throughput screening tests each substance at several concentrations.)

The next assay concerns CP268. The assay is described as above. The note with it: P. falciparum in erythrocytes, SYBR Green DNA, 72 h; series mostly up to 12.8 µM. The method, boiled down:
as §1

Another assay has as its system CP297. The description is as above. The note with it: P. falciparum in erythrocytes, SYBR Green DNA, 72 h; series mostly up to 12.8 µM. The method in brief: as §1
The next assay relates to DIV14. Described as above. As to conditions: P. falciparum in erythrocytes, SYBR Green DNA, 72 h; series mostly up to 12.8 µM. The method in brief: as §1
The next assay relates to DIV17. Described as above. The note with it: P. falciparum in erythrocytes, SYBR Green DNA, 72 h; series mostly up to 12.8 µM. The method in brief: as §1
A further assay relates to ICS. The assay is described as above. As to conditions: P. falciparum in erythrocytes, SYBR Green DNA, 72 h; series mostly up to 12.8 µM. The method in brief:
as §1

Assay [1] addresses Cytochrome P450 2C9 (Homo sapiens) (UniProt P11712). Description: qHTS for inhibitors of CYP2C9 against the NCATS DSHEA and TCM libraries (AID 1919973).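 Note: luminogenic pro-luciferin CYP2C9 substrate turned into luciferin with NADPH regeneration; % is set by controls: 0 for no effect and ±100 for the full control effect.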 The note with it: recombinant CYP2C9 enzyme activity, luminescence; series mostly up to 58.3 µM. The method in brief:
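Read-out is luminescence after P450-Glo detection (30 min, RT). Before that: 15 min compound–enzyme preincubation, then 30-45 min reaction with 1x NADPH regeneration solution, substrate concentration isoform-specific.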

Assay [2] in a line: Cell Viability - LYMP2-003 (AID 965).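 Note: cells exposed to compounds for 24 h before reading; 0% = DMSO only and full effect = 92 µM tetraoctylammonium bromide; nearly all actives have a fitted effect of over 50% in size.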 The note with it: LYMP2-003 lymphoblastoid cell viability; series mostly up to 92.2 µM. The method, boiled down:
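CellTiter-Glo luminescence (cellular ATP) after 24 h compound exposure at 37 C in complete medium; 2500 cells/well, 5 h settling beforehand. Concentration-response fitted to standard Hill equation for AC50. Tetraoctylammonium bromide served as positive control.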

The target of assay [3] is Androgen receptor (Homo sapiens) (UniProt P10275). Description: qHTS assay for small molecule agonists of androgen receptor signaling (AID 588515; active = well fitted curve in the direction sought with a large enough effect in the signal ratio, with a control signal flat; the % refers to the signal ratio; note: % is set by controls: 0 for no effect and ±100 for the full control effect). The note with it: AR-UAS-bla HEK293, beta-lactamase ratio, agonist 16 h; stronger effect = higher value. The method in brief: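 EC50 and efficacy came from Hill fits of titrations (up to 92 uM) normalized to 30 nM R1881 as 100% and DMSO as 0%. Compound exposure was 16 h at 37 C on AR-UAS-bla HEK293 cells, with a 405/460/530 nm CCF4 fluorescence read.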
Androgen receptor (Homo sapiens), sequence (P10275 whole entry, looked up): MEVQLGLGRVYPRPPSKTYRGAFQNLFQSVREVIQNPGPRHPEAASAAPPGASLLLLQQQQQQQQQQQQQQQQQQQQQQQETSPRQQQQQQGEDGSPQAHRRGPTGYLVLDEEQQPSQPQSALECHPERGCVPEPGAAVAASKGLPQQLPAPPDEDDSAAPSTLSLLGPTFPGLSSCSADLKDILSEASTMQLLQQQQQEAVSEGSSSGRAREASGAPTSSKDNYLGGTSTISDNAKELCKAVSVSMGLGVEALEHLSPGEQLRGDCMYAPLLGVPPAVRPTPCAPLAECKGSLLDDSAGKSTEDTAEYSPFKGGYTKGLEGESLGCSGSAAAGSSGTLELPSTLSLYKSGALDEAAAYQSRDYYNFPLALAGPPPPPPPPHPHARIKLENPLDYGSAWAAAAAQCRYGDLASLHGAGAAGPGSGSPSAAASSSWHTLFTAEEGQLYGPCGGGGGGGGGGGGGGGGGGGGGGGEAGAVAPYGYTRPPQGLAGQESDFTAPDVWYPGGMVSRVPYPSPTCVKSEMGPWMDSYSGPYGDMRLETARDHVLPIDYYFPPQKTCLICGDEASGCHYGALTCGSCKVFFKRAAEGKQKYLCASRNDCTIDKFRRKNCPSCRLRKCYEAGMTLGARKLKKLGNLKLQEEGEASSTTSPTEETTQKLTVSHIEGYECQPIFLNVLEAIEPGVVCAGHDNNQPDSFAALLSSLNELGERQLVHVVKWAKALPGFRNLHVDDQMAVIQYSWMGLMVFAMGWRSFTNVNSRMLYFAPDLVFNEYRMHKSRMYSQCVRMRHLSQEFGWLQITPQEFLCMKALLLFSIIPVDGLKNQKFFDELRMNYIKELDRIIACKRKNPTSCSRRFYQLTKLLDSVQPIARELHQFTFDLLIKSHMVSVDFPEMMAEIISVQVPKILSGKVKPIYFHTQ

Assay [4] has as its target Glucocorticoid receptor (Homo sapiens) (UniProt P04150). Kind of assay: qHTS assay for small molecule agonists of glucocorticoid receptor signaling (AID 588532; active = well fitted curve in the direction sought with a large enough effect in the signal ratio, with a control signal flat; the % refers to the signal ratio;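 note: 100% = dexamethasone at 0.1 µM and 0% = DMSO only wells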). As to conditions: HeLa MMTV-bla, beta-lactamase ratio, agonist, 18 h; stronger effect = higher value; percent of dexamethasone control, DMSO zero. The method in brief: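 HeLa GRE-bla reporter cells; 18 h compound exposure at 37 C; 2 h CCF4 loading at room temperature; fluorescence at 460 and 530 nm; EC50 by Hill equation.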

The target is the same in assay [5]. Description: qHTS assay for small molecule antagonists of glucocorticoid receptor signaling (AID 588533; active = well fitted inhibition curve with a large enough effect in the signal ratio, with a control signal flat, not every such curve was filed as active; the % refers to the signal ratio; note: % is set by controls: 0 for no effect and ±100 for the full control effect). The note with it: HeLa MMTV-bla, GRE beta-lactamase ratio, antagonist mode, 18 h; series mostly up to 76.8 µM. The method, boiled down:
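Antagonist-mode qHTS: compound titrations added to GRE-bla HeLa cells, then dexamethasone 2 nM final; 18 h, 37 C. CCF4 FRET fluorescence normalized to dexamethasone and DMSO; IC50 from Hill fit.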

Assay [6] is described as follows: qHTS assay for small molecule antagonists of peroxisome proliferator-activated receptor delta signaling (AID 588535; active = well fitted inhibition curve with a large enough effect in the signal ratio, with a control signal flat, not every such curve was filed as active; the % refers to the signal ratio;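 for max response: cells co-treated with a PPAR-delta agonist as stimulator during compound exposure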). As to conditions: HEK293T PPARd-UAS-bla, beta-lactamase FRET ratio, 18 h; 460 nm channel. The method, boiled down: (§2)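 Antagonist-mode beta-lactamase reporter (GeneBLAzer PPAR-delta-UAS-bla) in HEK293T cells, 2% charcoal/dextran FBS, 4000 cells/well. Compound titrations, 18 h at 37 C; CCF4 ratio read, IC50 and efficacy from Hill fits.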

Assay [7] concerns the target Peroxisome proliferator-activated receptor delta (Homo sapiens) (UniProt Q03181). The assay is described as above. As to conditions: HEK293T PPARd-UAS-bla, beta-lactamase FRET ratio, 18 h; series mostly up to 76.7 µM. The method, boiled down:
as §2

The nature of assay [8]: qHTS assay for small molecule activators of the nuclear factor-kappa B (NF-kB) signaling pathway (AID 651749; active = well fitted activation curve with a large enough effect in the signal ratio; the % refers to the signal ratio; note: % of control where 0% means no effect). The note with it: NF-kB-bla ME-180 cells, beta-lactamase FRET ratio, 16 h; stronger effect = higher value. The method, boiled down: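 NF-kB-bla ME-180 cells carrying a beta-lactamase reporter under an NF-kB response element, 2,000 cells/well, exposed to compound for 16 hr at 37C; FRET-based beta-lactamase fluorescence read-out of pathway activation.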

The nature of assay [9]: qHTS assay for small molecule activators of the human pregnane X receptor (PXR) signaling pathway (AID 720659; call rule not given here; note: 0% is about no effect). The note with it: DPX-2 HepG2 CYP3A4-luciferase, 24 h; series mostly up to 92.3 µM.
The target of assay [10] is Bile acid receptor (Homo sapiens) (UniProt Q96RI1). Description: qHTS assay for small molecule antagonists of farnesoid X receptor signaling (AID 588526; calls by dose curve; note: % is set by controls: 0 for no effect and ±100 for the full control effect). The note with it: HEK293T FXR-UAS-bla, beta-lactamase ratio, antagonist mode; series mostly up to 76.7 µM. The method, boiled down: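 Antagonist mode: titrated compounds tested against chenodeoxycholic acid stimulation (normalized to 50 uM CDCA and DMSO) in GeneBLAzer HEK293T cells for 16 h. Beta-lactamase read by CCF4 fluorescence; IC50 from Hill fits.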
Bile acid receptor (Homo sapiens), sequence (Q96RI1 whole entry, looked up): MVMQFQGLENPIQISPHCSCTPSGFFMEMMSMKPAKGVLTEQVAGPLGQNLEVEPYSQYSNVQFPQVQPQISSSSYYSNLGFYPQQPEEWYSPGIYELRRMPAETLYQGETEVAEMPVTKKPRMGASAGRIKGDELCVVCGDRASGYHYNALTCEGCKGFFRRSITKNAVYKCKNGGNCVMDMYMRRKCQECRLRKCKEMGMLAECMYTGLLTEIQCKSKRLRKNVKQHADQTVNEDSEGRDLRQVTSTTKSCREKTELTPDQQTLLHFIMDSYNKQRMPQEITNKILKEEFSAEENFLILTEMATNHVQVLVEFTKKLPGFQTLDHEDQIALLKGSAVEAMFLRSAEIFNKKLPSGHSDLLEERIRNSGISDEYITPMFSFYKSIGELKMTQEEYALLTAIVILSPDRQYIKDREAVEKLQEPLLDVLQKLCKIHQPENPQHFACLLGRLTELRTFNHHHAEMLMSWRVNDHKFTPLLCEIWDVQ

Assay [11] addresses Peroxisome proliferator-activated receptor gamma (Homo sapiens) (UniProt P37231). Kind of assay: qHTS assay for small molecule antagonists of peroxisome proliferator-activated receptor gamma signaling (AID 588537; active = well fitted inhibition curve with a large enough effect in the signal ratio, with a control signal flat, not every such curve was filed as active; the % refers to the signal ratio;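 note: reporter cells co-stimulated with 50 nM rosiglitazone agonist during compound treatment; % of control where 0% means no effect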). The note with it: HEK293 PPARg-UAS-bla, beta-lactamase ratio, antagonist mode; series mostly up to 76.8 µM. The method in brief: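 PPARγ-UAS-bla HEK293 cells (3000/well) in 1% charcoal/dextran-stripped FBS are treated with compound, then stimulated with 50 nM rosiglitazone for 16 h at 37 °C. Read-out is CCF4 β-lactamase fluorescence after 2 h at RT. IC50 comes from Hill fits normalised to rosiglitazone and DMSO.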

Assay [12] is described as follows: qHTS assay for small molecule agonists of the antioxidant response element (ARE) signaling pathway (AID 651741; active = well fitted activation curve with a large enough effect in the signal ratio; the % refers to the signal ratio; note: potency is the fitted concentration of half-maximal effect; for activation: % of control where 0% means no effect). As to conditions: HepG2 ARE-bla reporter, beta-lactamase FRET ratio, 16 h; series mostly up to 96 µM. The method, boiled down: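 CellSensor ARE-bla HepG2 cells (2,000/well) carrying ARE-driven beta-lactamase, exposed 16 h at 37 C. LiveBLAzer B/G FRET substrate added for 2 h at room temperature; fluorescence intensity read.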

Assay [13] has as its target Nuclear receptor ROR-gamma (Homo sapiens) (UniProt P51449). Description: qHTS assay for small molecule antagonists of the retinoid-related orphan receptor gamma (ROR-gamma) signaling pathway (AID 651802).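 Note: CHO cells with doxycycline-induced ROR-gamma expression; luciferase reporter luminescence driven by ROR response element; % is set by controls: 0 for no effect and ±100 for the full control effect; nearly all actives have a fitted effect of over 60% in size.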 As to conditions: ROR-gamma antagonist cell reporter assay; series mostly up to 92.2 µM. The method, boiled down:
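CHO, TET-inducible ROR + RORE-LUC reporter, 1536-well qHTS. Compound pinned, doxycycline added, 16hr 37C/5% CO2. ONE-Glo, 30 min RT, luminescence; signal drop scored as antagonism.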

The target of assay [14] is Cytochrome P450 2C9 (Homo sapiens) (UniProt P11712). Description: qHTS Assay for Inhibitors and Substrates of Cytochrome P450 2C9 (AID 883). Note: % is set by controls: 0 for no effect and ±100 for the full control effect; nearly all actives have a fitted effect of over 60% in size. As to conditions: recombinant CYP2C9, luciferin-H luminescence, 60 min; series mostly up to 57.1 µM. The method in brief: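 Signal: luciferase luminescence reporting luciferin produced by CYP2C9. Conditions: 10nM enzyme, Luciferin-H 100uM at KM, 25mM KPO4, 37C, 60 min NADPH-driven reaction. Reference: 57uM sulphaphenazole as 100% inhibition.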
Cytochrome P450 2C9 (Homo sapiens), sequence (P11712 whole entry, looked up, canonical isoform): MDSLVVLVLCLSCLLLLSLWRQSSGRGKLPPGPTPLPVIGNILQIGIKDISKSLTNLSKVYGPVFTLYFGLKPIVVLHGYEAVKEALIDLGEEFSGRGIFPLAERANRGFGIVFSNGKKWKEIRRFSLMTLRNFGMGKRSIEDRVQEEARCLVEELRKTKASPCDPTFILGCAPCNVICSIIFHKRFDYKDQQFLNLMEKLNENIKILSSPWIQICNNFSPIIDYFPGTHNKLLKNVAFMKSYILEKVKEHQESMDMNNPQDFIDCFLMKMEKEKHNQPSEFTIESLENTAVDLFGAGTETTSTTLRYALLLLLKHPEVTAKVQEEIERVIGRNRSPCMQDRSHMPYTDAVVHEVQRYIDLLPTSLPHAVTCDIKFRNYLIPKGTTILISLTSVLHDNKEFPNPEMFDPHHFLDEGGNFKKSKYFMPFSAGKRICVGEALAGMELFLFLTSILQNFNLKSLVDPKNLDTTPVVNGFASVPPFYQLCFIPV

Where “and” joins values, the source holds several entries; their conditions need not be identical. Identical values can stand only once. Inconclusive results are not listed. Calls of active or inactive are those of the source. Unless noted, calls come from the whole dose curve; as a rule, active = well fitted curve in the direction sought with a large enough effect; inconclusive = small, poorly fitted or top-dose-only effect, or another doubt; inactive = no such curve, though single readings can be large; an effect the other way counts as inactive or inconclusive.

Peroxisome proliferator-activated receptor gamma (Homo sapiens), sequence (P37231 whole entry, looked up): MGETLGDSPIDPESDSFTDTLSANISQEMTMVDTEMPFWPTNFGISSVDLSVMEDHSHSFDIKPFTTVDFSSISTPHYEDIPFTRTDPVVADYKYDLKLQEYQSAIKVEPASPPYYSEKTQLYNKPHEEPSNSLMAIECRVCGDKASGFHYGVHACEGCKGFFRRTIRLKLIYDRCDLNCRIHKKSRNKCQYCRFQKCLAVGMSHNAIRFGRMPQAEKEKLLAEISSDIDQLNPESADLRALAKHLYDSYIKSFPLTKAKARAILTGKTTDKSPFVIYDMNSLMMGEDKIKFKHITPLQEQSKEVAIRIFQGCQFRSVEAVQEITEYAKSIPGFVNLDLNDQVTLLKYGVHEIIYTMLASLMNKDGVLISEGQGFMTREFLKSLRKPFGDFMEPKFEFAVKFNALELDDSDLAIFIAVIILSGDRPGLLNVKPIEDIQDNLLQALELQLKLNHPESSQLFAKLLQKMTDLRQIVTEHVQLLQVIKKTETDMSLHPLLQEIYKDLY
Nuclear receptor ROR-gamma (Homo sapiens), sequence (P51449 whole entry, looked up): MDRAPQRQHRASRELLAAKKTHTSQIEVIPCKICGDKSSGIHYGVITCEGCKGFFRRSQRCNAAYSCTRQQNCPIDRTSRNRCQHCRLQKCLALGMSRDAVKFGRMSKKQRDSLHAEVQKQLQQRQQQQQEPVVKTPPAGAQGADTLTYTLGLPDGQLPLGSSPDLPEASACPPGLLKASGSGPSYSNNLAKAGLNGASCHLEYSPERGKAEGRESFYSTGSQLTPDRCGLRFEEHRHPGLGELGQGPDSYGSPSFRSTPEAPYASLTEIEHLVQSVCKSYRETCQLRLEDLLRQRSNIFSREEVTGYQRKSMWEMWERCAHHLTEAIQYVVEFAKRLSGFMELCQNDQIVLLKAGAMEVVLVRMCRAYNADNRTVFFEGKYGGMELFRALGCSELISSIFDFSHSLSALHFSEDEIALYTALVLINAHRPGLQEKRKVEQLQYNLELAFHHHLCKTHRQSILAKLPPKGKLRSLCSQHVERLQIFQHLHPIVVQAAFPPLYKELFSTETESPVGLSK
Glucocorticoid receptor (Homo sapiens), sequence (P04150 whole entry, looked up): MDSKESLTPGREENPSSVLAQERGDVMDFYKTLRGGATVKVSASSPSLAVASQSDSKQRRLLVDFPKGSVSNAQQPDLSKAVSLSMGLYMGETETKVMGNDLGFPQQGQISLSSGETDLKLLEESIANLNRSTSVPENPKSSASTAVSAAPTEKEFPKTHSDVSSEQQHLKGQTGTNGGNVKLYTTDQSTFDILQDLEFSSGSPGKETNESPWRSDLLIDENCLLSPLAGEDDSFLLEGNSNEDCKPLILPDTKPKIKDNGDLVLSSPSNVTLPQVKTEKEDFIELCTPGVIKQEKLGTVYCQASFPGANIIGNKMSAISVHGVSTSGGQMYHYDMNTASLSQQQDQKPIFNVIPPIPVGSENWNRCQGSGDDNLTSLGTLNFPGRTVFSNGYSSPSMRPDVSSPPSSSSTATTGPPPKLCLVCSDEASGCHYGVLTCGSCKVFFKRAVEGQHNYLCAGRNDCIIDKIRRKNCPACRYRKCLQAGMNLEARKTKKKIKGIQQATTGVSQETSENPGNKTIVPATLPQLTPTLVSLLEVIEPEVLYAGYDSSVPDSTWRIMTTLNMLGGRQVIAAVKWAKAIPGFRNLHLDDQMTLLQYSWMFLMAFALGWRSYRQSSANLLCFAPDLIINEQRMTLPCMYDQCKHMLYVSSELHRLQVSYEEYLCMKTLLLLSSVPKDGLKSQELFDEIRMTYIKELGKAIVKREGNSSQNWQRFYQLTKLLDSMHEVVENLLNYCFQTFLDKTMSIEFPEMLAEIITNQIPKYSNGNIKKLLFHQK
Peroxisome proliferator-activated receptor delta (Homo sapiens), sequence (Q03181 whole entry, looked up): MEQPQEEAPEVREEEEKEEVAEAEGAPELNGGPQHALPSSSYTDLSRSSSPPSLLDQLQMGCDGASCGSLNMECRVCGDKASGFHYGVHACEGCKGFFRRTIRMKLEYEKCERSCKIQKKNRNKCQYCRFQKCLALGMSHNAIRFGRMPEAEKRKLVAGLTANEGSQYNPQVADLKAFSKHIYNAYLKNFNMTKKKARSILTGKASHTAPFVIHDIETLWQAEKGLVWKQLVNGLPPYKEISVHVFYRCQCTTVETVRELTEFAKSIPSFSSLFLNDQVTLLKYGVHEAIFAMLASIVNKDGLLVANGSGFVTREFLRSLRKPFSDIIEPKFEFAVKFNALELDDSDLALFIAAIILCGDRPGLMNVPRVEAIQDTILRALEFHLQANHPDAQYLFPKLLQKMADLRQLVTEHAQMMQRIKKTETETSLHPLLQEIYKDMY

Turning to `C[C@@H]1CCC[C@H](C)N1NC(=O)c1ccc(Cl)c(S(N)(=O)=O)c1`, the Potency entry with 7G8, in the assay with CP268, in the assay on CP297, in the assay with DIV14, in the assay on DIV17 and in the assay with ICS was “inactive” throughout.
Take `COc1ccc2ccc(=O)oc2c1`: the Potency entry in [1] is “inactive”.
Take `C=C(C)[C@H]1CC=C(C)C(=O)C1`: the outcome in assay [2], in assay [5], in [7] and in assay [9] was inactive. In addition, the activation is 12.8% (inactive) and -1.39% (inactive) in assay [3]; -5.14% (inactive) and -7.53% (inactive) in [4]; -0.312% (inactive) and 0.229% (inactive) in assay [8]. Moreover, the max response in assay [6] is 35.6% and 28.4%. For the same compound, the Potency entry in assay [1] is “inactive”.
Turning to `C=CC(C)(O)CCC=C(C)C` (configuration not stated), the outcome in [10], in assay [5] and in [11] was inactive. Besides, the activation in assay [4] is -2.85% (inactive) and -11.4% (inactive). Moreover, in assay [12], the Potency result was “inactive”.
Turning to `COS(C)(=O)=O`, the result in assay [2], in assay [5], in assay [7], in [13] and in assay [9] was inactive. For the same compound, the activation in [4] is -1.66% (inactive); in [8], 0.279% (inactive). The max response in [6] is -15.8%.
Take `Cc1occc(=O)c1O`: the call in assay [2], in [13] and in assay [9] was inactive. Besides, in assay [12], the Potency entry is “inactive”. Besides, the activation in [8] was -0.401% (inactive).
Regarding `CN(C)CC/C=C1\c2ccccc2CSc2ccccc21`, the Potency entry in the assay on CP297 was “inactive”.
Turning to `CC1=CC(=O)CC(C)(C)C1(O)/C=C/C(C)=C\C(=O)O` (configuration not stated), the call in assay [2], in [10], in [5], in assay [7], in assay [11] and in assay [13] was inactive. Further, the outcome in [9] was inactive. Moreover, the activation in assay [4] was 1.52% (inactive); in assay [8], 1.73% (inactive). The max response in assay [6] was 3.87%. Moreover, the Potency in assay [12] was 37.6 µM (active).
For the compound `CN1[C@@H]2CC[C@H]1CC(OC(=O)[C@@H](O)c1ccccc1)C2` (some centres not stated), the Potency result in the assay with 7G8, in the assay on CP268, in the assay on CP297, in the assay with DIV14, in the assay on DIV17 and in the assay on ICS was “inactive” each time.
Regarding `CN1CCCC[C@@H]1CCN1c2ccccc2Sc2ccc(S(C)=O)cc21` (some centres not stated), the Potency entry in the assay with CP268, in the assay on DIV14 and in the assay with DIV17 was “inactive” each time.
On to `O=c1cnc2cnc(N3CCOCC3)nc2n1C[C@H]1CCCO1`, for which the Potency entry in assay [14] is “inactive”.
On to `COCC(=O)N1CCC2(CC1)CN(Cc1nccs1)C2`, for which the Potency result in [14] is “inactive”.
